# The supplement of paper PMC8728848
# The entries come from a sample that favours the strongest signals as a whole.
# What was measured:
# Assay in all cases: glycan array binding signal (z-score within array); higher = stronger binding
# Conditions in all cases: glycan notation: IUPAC condensed, linker removed
# [1] = target: Fuc(a1-2)Gal(b1-3)GlcNAc(b1-2)Man(a1-3)[Fuc(a1-2)Gal(b1-3)GlcNAc(b1-2)Man(a1-6)]Man(b1-4)GlcNAc(b1-4)GlcNAc
# How it was run: (§1)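 Glycan array binding is given as a within-array Z-score, which can be read as non-binding when negative. The arrays, 3228 of them, came from the Consortium for Functional Glycomics database and were retained only where the protein sequence was available. Z-scores were averaged across arrays of the same protein sequence at different concentrations or buffers and across linkers.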
# Fuc(a1-2)Gal(b1-4)Glc6S = target: Fuc(a1-2)Gal(b1-4)Glc6S
# How it was run: as §1
# [2] = target: Fuc(a1-2)Gal(b1-4)GlcNAc(b1-3)Gal(b1-4)GlcNAc
# How it was run: as §1
# [3] = target: Fuc(a1-2)Gal(b1-4)GlcNAc(b1-3)GalNAc
# How it was run: as §1
# [4] = target: Fuc(a1-2)Gal(b1-4)GlcNAc(b1-3)[Fuc(a1-2)Gal(b1-4)GlcNAc(b1-6)]GalNAc
# How it was run: as §1
# [5] = target: Fuc(a1-2)Gal(b1-4)GlcNAc(b1-3)[Fuc(a1-3)[Gal(b1-4)]GlcNAc(b1-6)]Gal(b1-4)Glc
# How it was run: as §1
# [6] = target: Fuc(a1-2)Gal6S(b1-3)GlcNAc6S
# How it was run: as §1
# Fuc(a1-2)Gal6S(b1-4)Glc = target: Fuc(a1-2)Gal6S(b1-4)Glc
# How it was run: as §1
# Fuc(a1-2)[Gal(a1-3)]Gal = target: Fuc(a1-2)[Gal(a1-3)]Gal
# How it was run: as §1
# [7] = target: Fuc(a1-2)[GalNAc(a1-3)]Gal
# How it was run: as §1
# [8] = target: Fuc(a1-2)[GalNAc(a1-3)]Gal(b1-3)GalNAc(a1-3)[Fuc(a1-2)]Gal(b1-4)GlcNAc
# How it was run: as §1
# [9] = target: Fuc(a1-3)[Gal(b1-4)]GlcNAc(b1-3)Gal(b1-3)[Fuc(a1-4)]GlcNAc
# How it was run: as §1
# [10] = target: Fuc(a1-3)[Gal(b1-4)]GlcNAc(b1-3)Gal(b1-4)[Fuc(a1-3)]GlcNAc
# How it was run: as §1
# [11] = target: Fuc(a1-3)[Gal(b1-4)]GlcNAc(b1-6)GalNAc
# How it was run: as §1
# [12] = target: Fuc(a1-3)[GalNAc(b1-4)]GlcNAc
# How it was run: as §1
# Gal(a1-2)Gal = target: Gal(a1-2)Gal
# How it was run: as §1
# Gal(a1-3)Gal(b1-3)GlcNAc = target: Gal(a1-3)Gal(b1-3)GlcNAc
# How it was run: as §1
# Gal(b1-3)Gal(b1-4)GlcNAc = target: Gal(b1-3)Gal(b1-4)GlcNAc
# How it was run: as §1
# [13] = target: Gal(b1-3)GlcNAc(b1-3)Gal(b1-3)GlcNAc
# How it was run: as §1
# [14] = target: Gal(b1-3)GlcNAc(b1-3)Gal(b1-4)GlcNAc(b1-3)Gal(b1-4)GlcNAc(b1-2)[Gal(b1-3)GlcNAc(b1-3)Gal(b1-4)GlcNAc(b1-3)Gal(b1-4)GlcNAc(b1-6)]Man(a1-6)[Gal(b1-3)GlcNAc(b1-3)Gal(b1-4)GlcNAc(b1-3)Gal(b1-4)GlcNAc(b1-2)Man(a1-3)]Man(b1-4)GlcNAc(b1-4)[Fuc(a1-6)]GlcNAc
# How it was run: as §1
# [15] = target: Gal(b1-3)[Fuc(a1-4)]GlcNAc(b1-2)Man
# How it was run: as §1
# [16] = target: Gal(b1-3)[Fuc(a1-4)]GlcNAc(b1-2)Man(a1-3)[Gal(b1-3)[Fuc(a1-4)]GlcNAc(b1-2)Man(a1-6)]Man(b1-4)GlcNAc(b1-4)[Fuc(a1-6)]GlcNAc
# How it was run: as §1
# [17] = target: Gal(b1-3)[Fuc(a1-4)]GlcNAc(b1-6)GalNAc
# How it was run: as §1
# [18] = target: Gal(b1-3)[Neu5Ac(a2-6)]GlcNAc(b1-4)Gal(b1-4)Glc
# How it was run: as §1
# [19] = target: Gal(b1-3)[Neu5Ac(b2-6)]GalNAc
# How it was run: as §1
# [20] = target: Gal(b1-4)GlcNAc(b1-3)Gal(b1-4)Glc
# How it was run: as §1
# [21] = target: Gal(b1-4)GlcNAc(b1-3)Gal(b1-4)GlcNAc(b1-3)Gal(b1-4)GlcNAc(b1-3)Gal(b1-4)GlcNAc(b1-3)Gal(b1-4)GlcNAc(b1-2)Man(a1-3)[Gal(b1-4)GlcNAc(b1-3)Gal(b1-4)GlcNAc(b1-3)Gal(b1-4)GlcNAc(b1-3)Gal(b1-4)GlcNAc(b1-3)Gal(b1-4)GlcNAc(b1-2)Man(a1-6)]Man(b1-4)GlcNAc(b1-4)GlcNAc
# How it was run: as §1
# [22] = target: Gal3S(b1-4)[Fuc(a1-3)]Glc6S
# How it was run: as §1
# Gal6S(b1-4)GlcNAc6S = target: Gal6S(b1-4)GlcNAc6S
# How it was run: as §1
# GalNAc3S(b1-4)GlcNAc = target: GalNAc3S(b1-4)GlcNAc
# How it was run: as §1
# GalNAc6S(b1-4)GlcNAc = target: GalNAc6S(b1-4)GlcNAc
# How it was run: as §1
# [23] = target: Glc(a1-4)Glc(a1-4)Glc(a1-4)Glc
# How it was run: as §1
# Glc(a1-6)Glc(a1-6)Glc = target: Glc(a1-6)Glc(a1-6)Glc
# How it was run: as §1
# [24] = target: Glc(a1-6)Glc(a1-6)Glc(a1-6)Glc
# How it was run: as §1
# GlcA(b1-6)Gal = target: GlcA(b1-6)Gal
# How it was run: as §1
# [25] = target: GlcNAc(b1-3)Gal(b1-4)GlcNAc(b1-3)Gal(b1-4)GlcNAc(b1-3)Gal(b1-4)GlcNAc(b1-3)Gal(b1-4)GlcNAc(b1-2)Man(a1-3)[GlcNAc(b1-3)Gal(b1-4)GlcNAc(b1-3)Gal(b1-4)GlcNAc(b1-3)Gal(b1-4)GlcNAc(b1-3)Gal(b1-4)GlcNAc(b1-2)Man(a1-6)]Man(b1-4)GlcNAc(b1-4)[Fuc(a1-6)]GlcNAc
# How it was run: as §1
# [26] = target: GlcNAc(b1-3)Gal(b1-4)GlcNAc(b1-3)[GlcNAc(b1-3)Gal(b1-4)GlcNAc(b1-3)]GalNAc
# How it was run: as §1
# GlcNAc(b1-3)Man = target: GlcNAc(b1-3)Man
# How it was run: as §1
# [27] = target: Man(a1-2)Man(a1-2)Man(a1-6)[Man(a1-3)]Man
# How it was run: as §1
# [28] = target: Man(a1-2)Man(a1-6)[Man(a1-3)]Man(a1-6)[Man(a1-2)Man(a1-2)Man(a1-3)]Man
# How it was run: as §1
# Man(a1-3)[Man(a1-6)]Man = target: Man(a1-3)[Man(a1-6)]Man
# How it was run: as §1
# [29] = target: Man(a1-3)[Man(a1-6)]Man(a1-6)[Man(a1-2)Man(a1-3)]Man(b1-4)GlcNAc(b1-4)GlcNAc
# How it was run: as §1
# [30] = target: Neu5Ac(a2-3)Gal(b1-3)[Fuc(a1-4)]GlcNAc(b1-3)Gal(b1-4)[Fuc(a1-3)]GlcNAc
# How it was run: as §1
# [31] = target: Neu5Ac(a2-3)Gal(b1-4)GlcNAc
# How it was run: as §1
# [32] = target: Neu5Ac(a2-3)Gal(b1-4)GlcNAc(b1-3)Gal(b1-4)GlcNAc(b1-3)Gal(b1-4)GlcNAc
# How it was run: as §1
# [33] = target: Neu5Ac(a2-3)Gal6S(b1-4)[Fuc(a1-3)]GlcNAc
# How it was run: as §1
# [34] = target: Neu5Ac(a2-6)Gal(b1-3)GlcNAc(b1-3)[Gal(b1-4)GlcNAc(b1-6)]Gal(b1-4)Glc
# How it was run: as §1
# [35] = target: Neu5Ac(a2-6)Gal(b1-4)GlcNAc
# How it was run: as §1
# [36] = target: Neu5Ac(a2-6)Gal(b1-4)GlcNAc(b1-2)Man(a1-3)[Neu5Ac(a2-6)Gal(b1-4)GlcNAc(b1-2)Man(a1-6)]Man(b1-4)GlcNAc(b1-4)[Fuc(a1-6)]GlcNAc
# How it was run: as §1
# [37] = target: Neu5Ac(a2-6)Gal(b1-4)GlcNAc(b1-3)GalNAc
# How it was run: as §1
# [38] = target: Neu5Ac(a2-6)Gal(b1-4)GlcNAc(b1-6)[Gal(b1-3)GlcNAc(b1-3)]Gal(b1-4)Glc
# How it was run: as §1
# [39] = target: Neu5Ac(a2-8)Neu5Ac(a2-3)Gal(b1-4)Glc
# How it was run: as §1
# [40] = target: Neu5Gc(a2-3)Gal(b1-4)GlcNAc(b1-3)Gal(b1-4)GlcNAc(b1-2)Man(a1-3)[Neu5Gc(a2-3)Gal(b1-4)GlcNAc(b1-3)Gal(b1-4)GlcNAc(b1-2)Man(a1-6)]Man(b1-4)GlcNAc(b1-4)GlcNAc
# How it was run: as §1
# [41] = target: Neu5Gc(a2-8)Neu5Gc(a2-6)Gal(b1-4)GlcNAc
# How it was run: as §1
binder,measurement,setting,value
Tamarinin (protein) CDDSARAGNIVVYWGQGGSDNSEGSLKEACKSGHYNMIVLQQLIVYDDGRDPDLNLGAHCSDCTKLEEQIKYCQNKDIKILLQIGQVVPTQEDVKDVTKNLSEYLLKNFFSGKSGPLGEVYLNGIDIASVPEGNNLKFDELVEALNDSSTERRIYLSASPLCVYPDYYLNKAIQTEKLDFLFVQFFYQNPCIYTEGNPENLFEAMKTWTKNVPESMIFMALPATPNLDGYIPPRVLNKEILPAVSEASNFAGVMIFDRYFDRFRKYSSKIK,glycan array binding signal (z-score),[1],0.79
same,glycan array binding signal (z-score),Fuc(a1-2)Gal(b1-4)Glc6S,-0.241
same,glycan array binding signal (z-score),[2],-0.361
same,glycan array binding signal (z-score),[3],0.146
same,glycan array binding signal (z-score),[4],4.01
same,glycan array binding signal (z-score),[5],-0.458
same,glycan array binding signal (z-score),[6],4.89
same,glycan array binding signal (z-score),Fuc(a1-2)Gal6S(b1-4)Glc,-0.164
same,glycan array binding signal (z-score),Fuc(a1-2)[Gal(a1-3)]Gal,-0.275
same,glycan array binding signal (z-score),[7],-0.388
same,glycan array binding signal (z-score),[8],-0.292
same,glycan array binding signal (z-score),[9],-0.377
same,glycan array binding signal (z-score),[10],0.223
same,glycan array binding signal (z-score),[11],-0.129
same,glycan array binding signal (z-score),[12],-0.154
same,glycan array binding signal (z-score),Gal(a1-2)Gal,-0.001
same,glycan array binding signal (z-score),Gal(a1-3)Gal(b1-3)GlcNAc,-0.375
same,glycan array binding signal (z-score),Gal(b1-3)Gal(b1-4)GlcNAc,11.2
same,glycan array binding signal (z-score),[13],-0.135
same,glycan array binding signal (z-score),[14],4.61
same,glycan array binding signal (z-score),[15],1.45
same,glycan array binding signal (z-score),[16],3.52
same,glycan array binding signal (z-score),[17],-0.371
same,glycan array binding signal (z-score),[18],2.92
same,glycan array binding signal (z-score),[19],-0.455
same,glycan array binding signal (z-score),[20],0.79
same,glycan array binding signal (z-score),[21],-0.24
same,glycan array binding signal (z-score),[22],-0.238
same,glycan array binding signal (z-score),Gal6S(b1-4)GlcNAc6S,-0.214
same,glycan array binding signal (z-score),GalNAc3S(b1-4)GlcNAc,2.59
same,glycan array binding signal (z-score),GalNAc6S(b1-4)GlcNAc,2.4
same,glycan array binding signal (z-score),[23],-0.232
same,glycan array binding signal (z-score),Glc(a1-6)Glc(a1-6)Glc,-0.034
same,glycan array binding signal (z-score),[24],0.415
same,glycan array binding signal (z-score),GlcA(b1-6)Gal,0.165
same,glycan array binding signal (z-score),[25],-0.061
same,glycan array binding signal (z-score),[26],-0.332
same,glycan array binding signal (z-score),GlcNAc(b1-3)Man,0.095
same,glycan array binding signal (z-score),[27],14.1
same,glycan array binding signal (z-score),[28],-0.298
same,glycan array binding signal (z-score),Man(a1-3)[Man(a1-6)]Man,0.04
same,glycan array binding signal (z-score),[29],-0.295
same,glycan array binding signal (z-score),[30],3.05
same,glycan array binding signal (z-score),[31],-0.352
same,glycan array binding signal (z-score),[32],-0.251
same,glycan array binding signal (z-score),[33],-0.371
same,glycan array binding signal (z-score),[34],-0.386
same,glycan array binding signal (z-score),[35],-0.341
same,glycan array binding signal (z-score),[36],-0.131
same,glycan array binding signal (z-score),[37],5.41
same,glycan array binding signal (z-score),[38],-0.361
same,glycan array binding signal (z-score),[39],-0.395
same,glycan array binding signal (z-score),[40],-0.36
same,glycan array binding signal (z-score),[41],-0.477
